# Experimental data published in PubChem BioAssay (NCATS).
# A number with no mark means an inactive call. Active and inactive are the calls of the source. How the calls were made is not given here.
# System: HIV-1 nucleocapsid protein NCp7 (binding to TG oligonucleotide)
# Experiment: HIV Nucleocapsid (AID 346);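 further: potency is for inhibitors that block NC binding and lower polarization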
# Details: HIV-1 NC / fluorescein-TGTGTGTG probe, fluorescence polarization
# Method in brief: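 Inhibition of nucleocapsid binding to single-stranded 5'-TGTGTGTG probe (10 nM) was measured by fluorescence polarization after 1 hr at room temperature with 100 nM protein under high-salt, zinc-containing, reducing conditions.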
# Potency means the concentration at half of the fitted maximal effect.
row,Compound,Potency
1,CS(=O)(=O)N1CCC2(CCN(C(=O)Nc3cccc(C#N)c3)CC2)CC1,> 20 µM
2,Cc1noc(C)c1C(=O)N1CCC[C@@]2(CCN(Cc3nccs3)C2)C1,> 20 µM
3,CCNc1ncc2nc(-c3ccc(OC)cc3)c(=O)n(Cc3cccc(OC)c3)c2n1,4.61 µM (active)
4,CS(=O)(=O)Nc1cccc(-c2nccc(-n3ccnc3)n2)c1,> 20 µM
5,O=C(c1csnn1)N1CCC2(CCCN(c3ccncc3)C2)CC1,> 20 µM
6,c1cncc(-c2cncnc2NC2CCNCC2)c1,> 20 µM
7,O=C(c1cccc(F)c1)N1CCC2(CC1)CN(c1cccc(-c3ccccc3)c1)C2,> 20 µM
8,CN1CCN(c2ncc3nc(-c4cccs4)c(=O)n(Cc4ccc(F)cc4)c3n2)CC1,> 4 µM
9,COc1cccc(Cn2c(=O)c(-c3cn(C)c4ccccc34)nc3cnc(N4CCNCC4)nc32)c1,> 20 µM
10,Clc1ccccc1-c1nc(NCCN2CCOCC2)c2ccccc2n1,> 20 µM
11,Cc1noc(C)c1-c1nccc(NC2CC2)n1,> 20 µM
12,O=S(=O)(c1ccccc1)N1CCC[C@@]2(CCN(Cc3ccccc3)C2)C1,> 20 µM
13,CN(C)c1ncc2nc(-c3cc(F)cc(F)c3)c(=O)n(CCC#N)c2n1,> 20 µM
14,O=C(c1cccc(F)c1)N1CCC2(CCCN(Cc3cc(C(F)(F)F)cc(C(F)(F)F)c3)C2)CC1,> 20 µM
15,O=c1c(-c2cc(F)cc(F)c2)nc2cnc(N3CCOCC3)nc2n1C[C@H]1CCCO1,> 20 µM
16,Cc1ccccc1-c1cncnc1N(C)Cc1ccco1,> 20 µM
17,FC(F)(F)c1ccccc1-c1nc(NC2CC2)c2ccccc2n1,> 20 µM
18,O=c1c(-c2ccccc2)nc2cnc(N3CCOCC3)nc2n1C[C@H]1CCCO1,> 20 µM
19,COC(=O)N1CCC2(CCN(C(=O)Nc3cccc(C#N)c3)CC2)CC1,> 20 µM
20,O=C(Oc1ccccc1)N1CCC2(CC1)CN(c1ccccc1)C2,> 20 µM
21,CN(C)Cc1ccccc1-c1cc(Nc2ccccc2)ncn1,> 20 µM
22,O=C(c1cccc(F)c1)N1CCC2(CCCN(c3ccncc3)C2)CC1,> 20 µM
23,Cn1c(=O)c(-c2ccc(F)cc2)nc2cnc(Oc3ccccc3)nc21,> 20 µM
